Source: PubChem BioAssay (Tox21)
Inconclusive results are not listed. Calls of active or inactive are those of the source. Unless noted, calls follow the shape of the full dose curve.

Target: Nuclear receptor ROR-gamma (Homo sapiens) (UniProt P51449)
Experiment: qHTS assay to identify small molecule antagonists of the retinoid-related orphan receptor gamma (ROR-gamma) signaling pathway (AID 1159521; active = well fitted inhibition curve with a large enough effect in the repeat runs;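 also: CHO cells with doxycycline inducible ROR-gamma driving an RORE luciferase reporter; top concentration of the series differs between compounds; % is scaled to controls: 0 for no effect and ±100 for the full control effect; nearly all actives have a fitted effect of over 50% in size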)
Conditions: Tet-on RORgamma CHO cells, RORE-luciferase, 16 h; series mostly up to 92.4 µM; activity change, negative = inhibition: at the top concentration
How it was run: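 Tet-on RORγ CHO cells carrying a ROR response element–luciferase reporter were pretreated with compounds for 2 h, then induced with 1 uM (final) doxycycline hyclate for 16 h at 37 C. Antagonism was read as decreased ONE-Glo luminescence.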

Compound	activity change, negative = inhibition
OCCCCC(O)CO (stereo not drawn)	1.12% (inactive)
ClCCCl	7.05% (inactive)
CC(C)CCCCOC(=O)c1ccccc1C(=O)OCCCCC(C)C	8.65% (inactive)
C=COCCOCCOCCOC=C	17.1% (inactive)
c1ccc2nccnc2c1	17.3% (inactive)
O=C(NCCc1c[nH]c2ccccc12)c1cccnc1	39.2% [at 42.5 µM] (inactive)
CCCCCCCCC1CCC(=O)O1 (stereo not drawn)	183% (inactive)
CC1COc2ccccc2N1 (stereo not drawn)	36.4% (inactive)
C#CC(C)N(C)C(=O)Nc1ccc(Cl)cc1 (stereo not drawn)	55.7% (inactive)
CN1C(C)(C)CCCC1(C)C	-4.89% [at 42.5 µM] (inactive)
O=S(=O)(O)c1cc(O)c2ccc(Nc3ccccc3)cc2c1	3.05% (inactive)
CC(C)c1ccc2cc(C(C)C)ccc2c1	13.1% (inactive)
O=C(c1ccc(O)cc1)c1ccc(O)c(O)c1O	27.2% (inactive)
CC(C)(C)c1nnc(NS(=O)(=O)c2ccc(N)cc2)s1	7.55% [at 42.5 µM] (inactive)
C[C@@H]1O[C@@H](O[C@@H]2[C@@H](O)[C@H](OCCc3ccc(O)c(O)c3)O[C@H](CO[C@@H]3O[C@H](CO)[C@@H](O)[C@H](O)[C@H]3O)[C@H]2OC(=O)/C=C/c2ccc(O)c(O)c2)[C@H](O)[C@H](O)[C@H]1O	13.6% (inactive)
CC(C)CC(=O)O	11.9% (inactive)
Cc1cccc(OCC(O)CNC(C)(C)C)c1C (stereo not drawn)	-9.12% [at 42.5 µM] (inactive)
CCCC(=O)C(C)=O	1.79% (inactive)
O=S(=O)(O)c1ccc2cc(O)c(S(=O)(=O)O)cc2c1	2.61% (inactive)
COc1cc(NS(=O)(=O)c2ccc(N)cc2)nc(OC)n1	32.6% [at 42.5 µM] (inactive)
CC(C)(C)c1cc(CCC(=O)NN)cc(C(C)(C)C)c1O	2.56% (inactive)
CC(N)C(=O)OC(C)(C)Cc1ccc(Cl)cc1 (stereo not drawn)	0.555% [at 42.5 µM] (inactive)
CCCN1C[C@H](CSC)C[C@@H]2c3cccc4[nH]cc(c34)C[C@H]21	-31.3% [at 42.5 µM] (inactive)
CC(C(=O)O)c1ccc2c(c1)CC(=O)c1ccccc1S2 (stereo not drawn)	-2.78% [at 42.5 µM] (inactive)
CC(C)C(=O)OCCc1ccccc1	-0.435% (inactive)
COCCOC(=O)C1=C(C)NC(C)=C(C(=O)OC(C)C)C1c1cccc([N+](=O)[O-])c1 (stereo not drawn)	19.3% [at 42.5 µM] (inactive)
C=CCCCCCCCCCCCC	9.05% (inactive)
Cc1ccc(S(=O)(=O)O)c(C)c1	-1.86% (inactive)
Nc1ccc([N+](=O)[O-])c(N)c1	6.13% (inactive)
CC[C@H](C)C(=O)O[C@H]1C[C@H](O)C=C2C=C[C@H](C)[C@H](CC[C@@H](O)C[C@@H](O)CC(=O)O)[C@H]21	-22.3% (inactive)

System: not listed separately
Experiment: qHTS assay to identify small molecule agonists of the AP-1 signaling pathway - cell viability counter screen (AID 1159525); also: nearly all actives have a fitted effect of over 55% in size
Conditions: ME-180 AP-1-bla cells viability, ATP luminescence, 5 h; series mostly up to 76.8 µM; viability change, negative = cytotoxic: at the top concentration
How it was run: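 Intracellular ATP by Cell Titer Glo luminescence (30 min, RT) in the same ME-180 AP-1-bla wells after the 5 h compound exposure at 37 °C. Normalised to tetra n-octyl ammonium bromide and DMSO controls.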

Compound	viability change, negative = cytotoxic
OCCCCC(O)CO (stereo not drawn)	-0.543% (inactive)
CCCCCCCCC(=O)Cl	-2.87% (inactive)
ClCCCl	0.425% (inactive)
CC(C)CCCCOC(=O)c1ccccc1C(=O)OCCCCC(C)C	0.0029% (inactive)
C=COCCOCCOCCOC=C	0.0896% (inactive)
c1ccc2nccnc2c1	-11% (inactive)
CCCCCCCCC1CCC(=O)O1 (stereo not drawn)	-8.02% (inactive)
CC1COc2ccccc2N1 (stereo not drawn)	7.65% (inactive)
CCCCNC1CC(C)(C)NC(C)(C)C1	-3.96% (inactive)
C#CC(C)N(C)C(=O)Nc1ccc(Cl)cc1 (stereo not drawn)	-0.752% (inactive)
CN1C(C)(C)CCCC1(C)C	5.94% [at 35.3 µM] (inactive)
CC(C)(C)c1nnc(NS(=O)(=O)c2ccc(N)cc2)s1	-0.316% [at 35.3 µM] (inactive)
C[C@@H]1O[C@@H](O[C@@H]2[C@@H](O)[C@H](OCCc3ccc(O)c(O)c3)O[C@H](CO[C@@H]3O[C@H](CO)[C@@H](O)[C@H](O)[C@H]3O)[C@H]2OC(=O)/C=C/c2ccc(O)c(O)c2)[C@H](O)[C@H](O)[C@H]1O	2.08% (inactive)
CC(C)CC(=O)O	3.36% (inactive)
Cc1cccc(OCC(O)CNC(C)(C)C)c1C (stereo not drawn)	-7.23% [at 35.3 µM] (inactive)
CCCC(=O)C(C)=O	4.85% (inactive)
O=S(=O)(O)c1ccc2cc(O)c(S(=O)(=O)O)cc2c1	1.7% (inactive)
CCCOC(OCCC)OCCC	2.62% (inactive)
COc1cc(N)ccc1C	-13.4% (inactive)
CC(C)(C)c1cc(CCC(=O)NN)cc(C(C)(C)C)c1O	-3.68% (inactive)
CC(N)C(=O)OC(C)(C)Cc1ccc(Cl)cc1 (stereo not drawn)	-10.6% [at 35.3 µM] (inactive)
CCCN1C[C@H](CSC)C[C@@H]2c3cccc4[nH]cc(c34)C[C@H]21	-9.37% [at 35.3 µM] (inactive)
CC(C(=O)O)c1ccc2c(c1)CC(=O)c1ccccc1S2 (stereo not drawn)	-7.03% [at 35.3 µM] (inactive)
CC(C)C(=O)OCCc1ccccc1	-0.0214% (inactive)
COCCOC(=O)C1=C(C)NC(C)=C(C(=O)OC(C)C)C1c1cccc([N+](=O)[O-])c1 (stereo not drawn)	-30% [at 35.3 µM] (inactive)
COc1cc2c(cc1OC)[C@@H]1CC(=O)[C@@H](CC(C)C)CN1CC2	0.0833% [at 35.3 µM] (inactive)
C=CCCCCCCCCCCCC	-1.28% (inactive)
Cc1cc2cc3c(C)cc(=O)oc3c(C)c2o1	7.87% [at 35.3 µM] (inactive)
Cc1ccccc1N=O	3.35% (inactive)
CC[C@H](C)C(=O)O[C@H]1C[C@H](O)C=C2C=C[C@H](C)[C@H](CC[C@@H](O)C[C@@H](O)CC(=O)O)[C@H]21	-18.3% (inactive)

System: not listed separately
Experiment: qHTS assay to identify small molecule agonists of the AP-1 signaling pathway (AID 1159526); also: % is scaled to controls: 0 for no effect and ±100 for the full control effect
Conditions: ME-180 (cervical carcinoma) AP-1-bla reporter, beta-lactamase FRET ratio, 5 h; series mostly up to 76.8 µM; activation: at the top concentration

Compound	activation
OCCCCC(O)CO (stereo not drawn)	-5.17% (inactive)
CCCCCCCCC(=O)Cl	0.253% (inactive)
ClCCCl	21.9% (inactive)
CC(C)CCCCOC(=O)c1ccccc1C(=O)OCCCCC(C)C	6.74% (inactive)
C=COCCOCCOCCOC=C	-9.27% (inactive)
c1ccc2nccnc2c1	22.2% (inactive)
O=C(NCCc1c[nH]c2ccccc12)c1cccnc1	-1.73% [at 35.3 µM] (inactive)
CCCCCCCCC1CCC(=O)O1 (stereo not drawn)	-1.76% (inactive)
CC1COc2ccccc2N1 (stereo not drawn)	5.02% (inactive)
CCCCNC1CC(C)(C)NC(C)(C)C1	-3.81% (inactive)
C#CC(C)N(C)C(=O)Nc1ccc(Cl)cc1 (stereo not drawn)	-0.31% (inactive)
CN1C(C)(C)CCCC1(C)C	-4.27% [at 35.3 µM] (inactive)
O=S(=O)(O)c1cc(O)c2ccc(Nc3ccccc3)cc2c1	6.06% (inactive)
CC(C)c1ccc2cc(C(C)C)ccc2c1	4.96% (inactive)
O=C(c1ccc(O)cc1)c1ccc(O)c(O)c1O	0.987% (inactive)
CC(C)(C)c1nnc(NS(=O)(=O)c2ccc(N)cc2)s1	-1.25% [at 35.3 µM] (inactive)
C[C@@H]1O[C@@H](O[C@@H]2[C@@H](O)[C@H](OCCc3ccc(O)c(O)c3)O[C@H](CO[C@@H]3O[C@H](CO)[C@@H](O)[C@H](O)[C@H]3O)[C@H]2OC(=O)/C=C/c2ccc(O)c(O)c2)[C@H](O)[C@H](O)[C@H]1O	-1.51% (inactive)
CC(C)CC(=O)O	-4.17% (inactive)
Cc1cccc(OCC(O)CNC(C)(C)C)c1C (stereo not drawn)	-9.62% [at 35.3 µM] (inactive)

Compound	activation
CCCC(=O)C(C)=O	-0.856% (inactive)
O=S(=O)(O)c1ccc2cc(O)c(S(=O)(=O)O)cc2c1	-2.2% (inactive)
CCCOC(OCCC)OCCC	-7.01% (inactive)
COc1cc(N)ccc1C	8.77% (inactive)
COc1cc(NS(=O)(=O)c2ccc(N)cc2)nc(OC)n1	-8.4% [at 35.3 µM] (inactive)
CC(C)(C)c1cc(CCC(=O)NN)cc(C(C)(C)C)c1O	-1.74% (inactive)
CC(N)C(=O)OC(C)(C)Cc1ccc(Cl)cc1 (stereo not drawn)	9.44% [at 35.3 µM] (inactive)
CCCN1C[C@H](CSC)C[C@@H]2c3cccc4[nH]cc(c34)C[C@H]21	10% [at 35.3 µM] (inactive)
CC(C(=O)O)c1ccc2c(c1)CC(=O)c1ccccc1S2 (stereo not drawn)	-0.583% [at 35.3 µM] (inactive)
CC(C)C(=O)OCCc1ccccc1	-10.1% (inactive)
COCCOC(=O)C1=C(C)NC(C)=C(C(=O)OC(C)C)C1c1cccc([N+](=O)[O-])c1 (stereo not drawn)	-1.31% [at 35.3 µM] (inactive)
COc1cc2c(cc1OC)[C@@H]1CC(=O)[C@@H](CC(C)C)CN1CC2	-0.13% [at 35.3 µM] (inactive)
C=CCCCCCCCCCCCC	-3.24% (inactive)
Cc1cc2cc3c(C)cc(=O)oc3c(C)c2o1	20.5% [at 35.3 µM] (inactive)
CC1=CCC(C(C)C)=CC1	-1.31% (inactive)
Cc1ccc(S(=O)(=O)O)c(C)c1	0.322% (inactive)
Nc1ccc([N+](=O)[O-])c(N)c1	-2.88% (inactive)
Cc1ccccc1N=O	-1.73% (inactive)
CC[C@H](C)C(=O)O[C@H]1C[C@H](O)C=C2C=C[C@H](C)[C@H](CC[C@@H](O)C[C@@H](O)CC(=O)O)[C@H]21	-16.4% (inactive)
